Test results taken from PubChem BioAssay AID1159580 (chemical genetic matrix, 2015).
The whole screen tested about 5,500 compounds, of which about 2,000 (36%) were called active. Another 18% or so got no clear call; they are omitted. Cut-off read from the data, not from the text of the source: active = normalized growth mostly below about 0.91 (no sharp cut-off); inconclusive = no clear call, values can overlap the other calls; inactive = mostly above about 0.92. Some of the results follow.

Experiment: chemical genetic growth profiling, strain panel (AID 1159580);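 note: tested at 20 µM; growth read once vehicle control cultures reached saturation at 30 °C; 1 = growth at the plate median or of vehicle wells; lower values mean less growth of the strain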
Details: growth OD
[1] = S. cerevisiae deletion strains, locus YGR078C, strain PAC10, hits give low values
[2] = S. cerevisiae deletion strains, locus YMR263W, strain SAP30, hits give low values
[3] = S. cerevisiae deletion strains, locus YNL153C, strain GIM3, hits give low values
[4] = S. cerevisiae deletion strains, locus YNL322C, strain KRE1, hits give low values
[5] = S. cerevisiae deletion strains, locus YPL055C, strain LGE1, hits give low values
[6] = S. cerevisiae deletion strains, locus YPL241C, strain CIN2, hits give low values

Measured: normalized growth

CC1=C(C(=O)O)N2C(=O)[C@@H](NC(=O)C(N)C3=CCC=CC3)[C@H]2SC1 (stereo partly drawn)
inactive: S. cerevisiae deletion strains, locus YAL040C, strain CLN3, hits give low values 1.02 | S. cerevisiae deletion strains, locus YDR363W, strain ESC2, hits give low values 1.03 | S. cerevisiae deletion strains, locus YER002W, strain NOP16, hits give low values 1.02 | [1] 1.01 | [2] 1.03 | [3] 1.01 | S. cerevisiae deletion strains, locus YNL175C, strain NOP13, hits give low values 1.02 | S. cerevisiae deletion strains, locus YNL197C, strain WHI3, hits give low values 1.03 | S. cerevisiae deletion strains, locus YNL224C, strain SQS1, hits give low values 1.01 | [4] 1.03 | S. cerevisiae deletion strains, locus YOR083W, strain WHI5 (second series), hits give low values 1.04 | [5] 1.02 | [6] 1.01

CN=C1CN(O)C(c2ccccc2)=c2cc(Cl)ccc2=N1
inactive: S. cerevisiae deletion strains, locus YAL013W, strain DEP1, hits give low values 0.989 | S. cerevisiae deletion strains, locus YBR021W, strain FUR4, hits give low values 1.06 | S. cerevisiae deletion strains, locus YBR229C, strain ROT2, hits give low values 0.969 | S. cerevisiae deletion strains, locus YCL029C, strain bik1, hits give low values 0.981 | S. cerevisiae deletion strains, locus YDL035C, strain GPR1, hits give low values 1.01 | S. cerevisiae deletion strains, locus YDL074C, strain BRE1, hits give low values 0.965 | S. cerevisiae deletion strains, locus YDL101C, strain DUN1, hits give low values 0.974 | S. cerevisiae deletion strains, locus YDL134C, strain PPH21, hits give low values 0.983 | S. cerevisiae deletion strains, locus YDL185W, strain tfp1, hits give low values 0.946 | S. cerevisiae deletion strains, locus YDL192W, strain arf1, hits give low values 0.983 | S. cerevisiae deletion strains, locus YDR101C, strain arx1, hits give low values 1.01 | S. cerevisiae deletion strains, locus YDR150W, strain NUM1, hits give low values 0.971 | S. cerevisiae deletion strains, locus YDR162C, strain NBP2, hits give low values 0.94 | S. cerevisiae deletion strains, locus YDR318W, strain mcm21, hits give low values 1.01 | S. cerevisiae deletion strains, locus YDR388W, hits give low values 0.983 | S. cerevisiae deletion strains, locus YDR502C, strain sam2, hits give low values 0.971 | S. cerevisiae deletion strains, locus YEL061C, strain CIN8, hits give low values 0.985 | S. cerevisiae deletion strains, locus YER110C, hits give low values 0.985 | S. cerevisiae deletion strains, locus YER155C, strain BEM2, hits give low values 0.997 | S. cerevisiae deletion strains, locus YER167W, strain BCK2, hits give low values 1 | S. cerevisiae deletion strains, locus YGL078C, strain dbp3, hits give low values 0.975 | S. cerevisiae deletion strains, locus YGL086W, strain mad1, hits give low values 1 | S. cerevisiae deletion strains, locus YGL248W, strain PDE1, hits give low values 0.978 | [1] 0.978 | S. cerevisiae deletion strains, locus YGR135W, strain pre9, hits give low values 0.955 | S. cerevisiae deletion strains, locus YGR229C, strain SMI1, hits give low values 0.993 | S. cerevisiae deletion strains, locus YGR252W, strain gcn5, hits give low values 1.06 | S. cerevisiae deletion strains, locus YHR030C, strain SLT2, hits give low values 1 | S. cerevisiae deletion strains, locus YHR079C, strain IRE1 (second series), hits give low values 0.991 | S. cerevisiae deletion strains, locus YHR094C, strain hxt1, hits give low values 0.987 | S. cerevisiae deletion strains, locus YHR129C, strain ARP1, hits give low values 0.992 | S. cerevisiae deletion strains, locus YHR200W, strain rpn10, hits give low values 0.983 | S. cerevisiae deletion strains, locus YIL066C, strain RNR3, hits give low values 0.97 | S. cerevisiae deletion strains, locus YIL073C, strain SPO22, hits give low values 1.02 | S. cerevisiae deletion strains, locus YIL125W, strain kgd1, hits give low values 0.978 | S. cerevisiae deletion strains, locus YIR030C, strain dcg1, hits give low values 0.985 | S. cerevisiae deletion strains, locus YJL095W, strain BCK1, hits give low values 0.981 | S. cerevisiae deletion strains, locus YJL134W, strain LCB3, hits give low values 0.997 | S. cerevisiae deletion strains, locus YJL168C, strain set2, hits give low values 0.984 | S. cerevisiae deletion strains, locus YJL187C, strain SWE1 (second series), hits give low values 0.959 | S. cerevisiae deletion strains, locus YJR043C, strain POL32, hits give low values 1.03 | S. cerevisiae deletion strains, locus YJR075W, strain HOC1, hits give low values 0.988 | S. cerevisiae deletion strains, locus YKL009W, strain mrt4, hits give low values 0.982 | S. cerevisiae deletion strains, locus YKL068W, hits give low values 0.988 | S. cerevisiae deletion strains, locus YKL085W, strain MDH1 (second series), hits give low values 0.978 | S. cerevisiae deletion strains, locus YKL085W, strain MDH1, hits give low values 0.978 | S. cerevisiae deletion strains, locus YKL190W, strain CNB1, hits give low values 0.979 | S. cerevisiae deletion strains, locus YKR001C, strain vps1, hits give low values 0.998 | S. cerevisiae deletion strains, locus YLR039C, strain RIC1, hits give low values 0.973 | S. cerevisiae deletion strains, locus YLR058C, strain SHM2, hits give low values 0.983 | S. cerevisiae deletion strains, locus YLR102C, strain apc9, hits give low values 0.976 | S. cerevisiae deletion strains, locus YLR262C, strain YPT6, hits give low values 0.969 | S. cerevisiae deletion strains, locus YLR268W, strain sec22, hits give low values 0.991 | S. cerevisiae deletion strains, locus YLR330W, strain CHS5, hits give low values 0.998 | S. cerevisiae deletion strains, locus YLR342W, strain FKS1 (second series), hits give low values 1.06 | S. cerevisiae deletion strains, locus YLR371W, strain rom2, hits give low values 0.969 | S. cerevisiae deletion strains, locus YLR418C, strain cdc73, hits give low values 0.951 | S. cerevisiae deletion strains, locus YML016C, strain PPZ1, hits give low values 0.988 | S. cerevisiae deletion strains, locus YML032C, strain rad52, hits give low values 0.989 | S. cerevisiae deletion strains, locus YML124C, strain tub3, hits give low values 0.984 | S. cerevisiae deletion strains, locus YMR078C, strain ctf18, hits give low values 0.98 | [2] 0.957 | S. cerevisiae deletion strains, locus YMR307W, strain GAS1, hits give low values 1.06 | S. cerevisiae deletion strains, locus YNL067W, strain RPL9B, hits give low values 0.974 | S. cerevisiae deletion strains, locus YNL128W, strain TEP1, hits give low values 0.966 | [3] 0.962 | S. cerevisiae deletion strains, locus YNL233W, strain BNI4, hits give low values 0.98 | S. cerevisiae deletion strains, locus YNL250W, strain rad50, hits give low values 0.981 | S. cerevisiae deletion strains, locus YNL271C, strain bni1, hits give low values 0.985 | S. cerevisiae deletion strains, locus YNL298W, strain CLA4, hits give low values 0.977 | S. cerevisiae deletion strains, locus YNL307C, strain MCK1, hits give low values 0.999 | [4] 0.987 | S. cerevisiae deletion strains, locus YNR052C, strain pop2, hits give low values 0.985 | S. cerevisiae deletion strains, locus YOL006C, strain TOP1, hits give low values 0.949 | S. cerevisiae deletion strains, locus YOL012C, strain htz1 0.854 | S. cerevisiae deletion strains, locus YOL147C, strain pex11, hits give low values 0.995 | S. cerevisiae deletion strains, locus YOR061W, strain CKA2, hits give low values 0.969 | S. cerevisiae deletion strains, locus YOR069W, strain VPS5, hits give low values 1 | S. cerevisiae deletion strains, locus YOR136W, strain idh2, hits give low values 0.988 | S. cerevisiae deletion strains, locus YOR144C, strain elg1, hits give low values 0.984 | S. cerevisiae deletion strains, locus YOR184W, strain ser1, hits give low values 1.01 | S. cerevisiae deletion strains, locus YOR316C, strain cot1, hits give low values 0.975 | [5] 0.934 | [6] 0.99 | S. cerevisiae deletion strains, locus YPR119W, strain clb2, hits give low values 0.989 | S. cerevisiae deletion strains, locus YPR141C, strain kar3, hits give low values 0.962 | S. cerevisiae deletion strains, locus YPR163C, strain tif3, hits give low values 0.988 | S. cerevisiae deletion strains, locus YPR167C, strain met16, hits give low values 0.983 | S. cerevisiae deletion strains, strain wtn01, hits give low values 0.984 | S. cerevisiae strains, strain wild type, hits give low values 0.994
